Experimental findings from PubChem BioAssay (NCI) are described below.

Compounds without any hit were thinned out: in the full panel of roughly 83,000, 20% have a hit.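 Each cell line was grown in a 96-well plate and treated with one concentration of compound for 48 hours. Values below 10 were considered active.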 Unmarked numbers belong to inactive results. Activity calls are given as the source filed them.

Common to all, as to test: NCI-60 one-dose screen, 48 h (100 = growth as untreated, 0 = no growth, -100 = all killed)
What all share (conditions): 10 µM unless noted

Experiment [1] has as its system NCI-H23 lung.
Experiment [2] has as its system NCI-H226 lung.
Experiment [3] concerns NCI-H322M lung.
Experiment [4] relates to HOP-62 NSCLC.
The subject of experiment [5] is NCI-H460 lung.
In experiment [6] the test system is HOP-92 NSCLC.
In experiment [7] the test system is NCI-H522 lung.
The test system of experiment [8] is A549/ATCC NSCLC.
For experiment [9], the system named is 786-0 renal.
The subject of experiment [10] is COLO 205 colon.

With `O=C(CC(=O)Nc1cccc(C(=O)O)c1)Nc1cccc(C(=O)O)c1`, the growth in experiment [1] was 107%; in experiment [2] it was 112%; in experiment [3], 105%; in [4], 88.3%; in [5], 100%; in experiment [6], 99.7%. The growth was 78% in [7], 85.8% in experiment [8], 98% in experiment [9] and 100% in experiment [10].

Take `Cc1cn(-c2cc(NC(=O)c3cncc(C#Cc4c(N)ncc5ccc(F)cc45)c3)cc(C(F)(F)F)c2)cn1`: the growth in experiment [1] is 25%; in [2], 36.2%; in experiment [3] it was 65.7%; in [4] it was 67.3%; in experiment [5], 49.2%; in [6], -8.98% (active). Further, the growth was 58.1% in experiment [7], 61.3% in experiment [8], 77.1% in experiment [9] and 11.6% in [10].

`CC[N+]1(CC)CC[N+]2(CCCC(C)CC2)CC1` (stereo not given): the growth in [1] was 102%; in experiment [2], 104%; in [3], 106%; in [4], 106%; in experiment [5], 105%; in experiment [6] it was 96.4%. The growth in [7] is 93.3%; in experiment [8] it was 91.6%; in experiment [9], 99.9%; in experiment [10], 113%.

As for `O=C(Cc1ccc(/C=C/C(=O)c2ncc[nH]2)cc1)Nc1cc(C(F)(F)F)cc(C(F)(F)F)c1`, the growth is 93.9% in experiment [1]; 103% in [2]; 96.4% in experiment [3]; 106% in experiment [4]; 93.7% in experiment [5]; 116% in experiment [6]. The growth in experiment [7] was 96.6%; in experiment [8], 81.1%; in experiment [9], 52.2%; in experiment [10], 102%.

In the case of `COc1ccccc1N(C(C)=O)C1=C(Cl)C(=O)c2ccccc2C1=O`, the growth in experiment [1] was -12.1% (active); in [2] it was 23.7%; in experiment [3], 38%; in experiment [4], 38.6%; in [5], 4.81% (active); in experiment [6], -14.9% (active). Moreover, the growth was -78% (active) in [7], 8.36% (active) in [8], 37.2% in experiment [9] and -11.7% (active) in experiment [10].

As to `Cc1cc2c(cc1C)N(C(=O)CCl)CC(=O)N2`, the growth in experiment [1] was 55.7%; in experiment [2], 33.1%; in [3], 95%; in experiment [4] it was 73.4%; in experiment [5], 88.7%; in [6], 93.4%. The growth in experiment [7] was -81.7% (active); in experiment [8] it was 88.1%; in [9], 51.2%; in experiment [10], -95.6% (active).

Take `C=C(CNCCc1ccc(O)cc1)[C@@H]1CC[C@]2(CO)CC[C@]3(C)[C@H](CC[C@@H]4[C@@]5(C)CCC(=O)C(C)(C)[C@@H]5CC[C@]43C)[C@@H]12`: the growth in experiment [1] is 65.7%; in experiment [2], 93.1%; in experiment [3] it was 63.2%; in [4], 84.4%; in experiment [5], -48.8% (active); in experiment [6] it was 35.1%. Further, the growth in experiment [7] is 29.2%; in experiment [8], 26.7%; in experiment [9], 44.7%; in experiment [10], -55.6% (active).

Regarding `CCCCNc1cc(-c2cn[nH]c2-c2cc(C)cc(OC)c2)nc(-c2cccnc2)n1`, the growth in [1] was 101%; in [2], 87.4%; in [3] it was 86.9%; in [4], 95.6%; in [5] it was 99.7%; in [6], 68.2%. Further, the growth was 81.2% in [7], 94.3% in experiment [8], 68.2% in experiment [9] and 99.5% in experiment [10].

On to `O=C(N/N=C/c1cc(Cl)ccc1O)c1ccccc1Nc1ccnc(C(F)(F)F)c1`, for which the growth in experiment [1] is 37.9%; in [2] it was -1.12% (active); in [3], 19.9%; in experiment [4], 30.4%; in experiment [5], 4.73% (active); in experiment [6] it was 14%. In addition, the growth in experiment [7] was 50.9%; in experiment [8], 54.4%; in experiment [9], 27.2%; in experiment [10] it was 14.1%.

Turning to `O=C(N/N=C\c1ccccc1S(=O)(=O)O)N/N=C/c1ccccc1S(=O)(=O)O`, the growth was 102% in [1]; 105% in [2]; 99.3% in experiment [3]; 101% in experiment [4]; 98.5% in experiment [5]; 96.8% in experiment [6]. Moreover, the growth in [7] was 98.5%; in [8], 97.9%; in [9], 95%; in [10], 106%.

Turning to `COc1ccc(/C=C/C(=O)c2cc(OC)c(OC)c(OC)c2)cc1OCC(=O)Nc1nc2ccc(OC(F)(F)F)cc2s1`, the growth is 11.5% in [1]; 40.6% in [2]; 4.88% (active) in experiment [3]; -53.3% (active) in [4]; -22.9% (active) in [5]; 54.9% in experiment [6]. For the same molecule, the growth was -35.5% (active) in experiment [7], 14.7% in experiment [8], 58.9% in [9] and 77% in [10].

In the case of `COc1cccc(Nc2ncnc3cc(NC(=O)CCl)ccc23)c1`, the growth in experiment [1] is -50.9% (active); in experiment [2] it was -48.3% (active); in experiment [3] it was 37.5%; in [4], -89.8% (active); in experiment [5], -72.7% (active); in experiment [6] it was -74.8% (active). Besides, the growth in [7] is -77.4% (active); in experiment [8], -27.7% (active); in experiment [9] it was -89.7% (active); in experiment [10], -90% (active).

In the case of `O=C(CCCCCCN1CC(=O)N2[C@H](c3ccc(Br)cc3)c3[nH]c4ccccc4c3C[C@@H]2C1=O)NO`, the growth in experiment [1] is 53%; in experiment [2] it was 80.2%; in [3], 50.3%; in experiment [4], 52.2%; in [5], 44.7%; in experiment [6], 31.3%. In addition, the growth was 26.9% in experiment [7], 80% in experiment [8], 89.1% in experiment [9] and 38.7% in [10].
